# Test results published in PubChem BioAssay (NCATS).
# Values joined by “and” are separate entries in the source; they are usually repeats but may differ in a detail not shown here. Equal values may be shown once. Results filed as inconclusive are left out. Entries that show only a call come without a potency. Active and inactive are the calls of the source. Calls come from the whole dose curve; as a rule, active = well fitted cell-killing curve with a large enough effect; inconclusive = small, poorly fitted or top-dose-only effect, or effect the other way; inactive = flat fitted curve, though single readings scatter.
# Tested on: CASKI
# Assay: Primary qHTS to identify gynecologic anti-cancer compounds using libraries of approved drugs and bioactive compounds (AID 1345084); note: nearly all actives have a fitted effect of over 55% in size
# Details: Gynecologic cancer cell panel viability, ATPlite luminescence, 48 h; series mostly up to 57.5 µM
# Method in brief: (§1)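 Five-concentration response, 48 h; readout is ATP-driven luciferase luminescence.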
# Potency is the fitted concentration of half-maximal effect.
row,Structure (SMILES),Potency
1,CCc1cncnc1N1CCN(Cc2nc3ccc(C(F)(F)F)cc3[nH]2)CC1,inactive
2,N#CC[C@H](C1CCCC1)n1cc(-c2ncnc3[nH]ccc23)cn1,inactive
3,Cn1cnc([N+](=O)[O-])c1Sc1ncnc2nc[nH]c12,1.26 µM (active) and 3.55 µM (active)
4,O=C(NOC[C@H](O)CO)c1ccc(F)c(F)c1Nc1ccc(I)cc1F,inactive
5,CCC(C)(C)C(=O)O[C@H]1C[C@@H](C)C=C2C=C[C@H](C)[C@H](CC[C@@H]3C[C@@H](O)CC(=O)O3)[C@H]21,inactive
6,Cc1oncc1C(=O)Nc1ccc(C(F)(F)F)cc1,31.6 µM (active)
7,CCc1cc(Nc2nccc(-c3c(-c4ccc(OC)c(C(=O)Nc5c(F)cccc5F)c4)nc4ccccn34)n2)c(OC)cc1N1CCC(N2CCN(S(C)(=O)=O)CC2)CC1,inactive
8,COc1ccccc1[C@H](c1cccc2ccccc12)[C@@](C)(C#N)C(=O)N1CCC(c2cccc(C(F)(F)F)c2)CC1,inactive
9,C#Cc1cccc(Nc2ncnc3cc(OCCOC)c(OCCOC)cc23)c1,inactive
10,CS(=O)(=O)c1cccc(CNc2nc(Nc3ccc4c(c3)CCC(=O)N4)ncc2C(F)(F)F)c1,inactive
11,CCOc1ccn(-c2ccc(F)cc2)c(=O)c1C(=O)Nc1ccc(Oc2ccnc(N)c2Cl)c(F)c1,inactive
12,CC1(C)CNc2cc(NC(=O)c3cccnc3NCc3ccncc3)ccc21,inactive
13,N[C@@H]1CONC1=O,inactive
14,CNCc1ccc(-c2[nH]c3cc(F)cc4c3c2CCNC4=O)cc1,inactive
15,NC[C@H](O)c1ccc(O)c(O)c1,inactive
16,CNC(=O)c1ccccc1Sc1ccc2c(/C=C/c3ccccn3)n[nH]c2c1,11.2 µM (active)
17,CCCS(=O)(=O)Nc1ccc(F)c(C(=O)c2c[nH]c3ncc(Cl)cc23)c1F,inactive
18,Cc1ccc(-n2nc(C(C)(C)C)cc2NC(=O)Nc2ccc(OCCN3CCOCC3)c3ccccc23)cc1,inactive
19,O=C(O)CCc1ccc(NCc2cccc(Oc3ccccc3)c2)cc1,inactive
20,Oc1ccc(C2CNCCc3c2cc(O)c(O)c3Cl)cc1 (centres undefined),inactive

# Tested on: Es-2
# Assay: as above
# Details: Gynecologic cancer cell panel viability, ATPlite luminescence, 48 h; series mostly up to 57.5 µM
# Method in brief: as §1
row,Structure (SMILES),Potency
1,CCc1cncnc1N1CCN(Cc2nc3ccc(C(F)(F)F)cc3[nH]2)CC1,inactive
2,O=c1[nH]c(-c2ccc(C(F)(F)F)cc2)nc2c1CSCC2,28.2 µM (active)
3,Cn1cnc([N+](=O)[O-])c1Sc1ncnc2nc[nH]c12,3.16 µM (active) and 10 µM (active)
4,Cc1oncc1C(=O)Nc1ccc(C(F)(F)F)cc1,28.2 µM (active)
5,CCc1cc(Nc2nccc(-c3c(-c4ccc(OC)c(C(=O)Nc5c(F)cccc5F)c4)nc4ccccn34)n2)c(OC)cc1N1CCC(N2CCN(S(C)(=O)=O)CC2)CC1,inactive
6,COc1ccccc1[C@H](c1cccc2ccccc12)[C@@](C)(C#N)C(=O)N1CCC(c2cccc(C(F)(F)F)c2)CC1,inactive
7,C#Cc1cccc(Nc2ncnc3cc(OCCOC)c(OCCOC)cc23)c1,inactive
8,COc1cccc2cc(-c3nc(C4CCC(C(=O)O)CC4)n4ncnc(N)c34)[nH]c12 (centres undefined),7.08 µM (active)
9,Cc1cc(Nc2nc(N[C@@H](C)c3ncc(F)cn3)ncc2Cl)n[nH]1,inactive
10,Nc1nc2c(ncn2COCCO)c(=O)[nH]1,inactive
11,CS(=O)(=O)c1cccc(CNc2nc(Nc3ccc4c(c3)CCC(=O)N4)ncc2C(F)(F)F)c1,inactive
12,CCOc1ccn(-c2ccc(F)cc2)c(=O)c1C(=O)Nc1ccc(Oc2ccnc(N)c2Cl)c(F)c1,inactive
13,CC1(C)CNc2cc(NC(=O)c3cccnc3NCc3ccncc3)ccc21,inactive
14,N[C@@H]1CONC1=O,inactive
15,CNCc1ccc(-c2[nH]c3cc(F)cc4c3c2CCNC4=O)cc1,inactive
16,NC[C@H](O)c1ccc(O)c(O)c1,inactive
17,CNC(=O)c1ccccc1Sc1ccc2c(/C=C/c3ccccn3)n[nH]c2c1,15.8 µM (active) and 17.8 µM (active)
18,Cc1ccc(-n2nc(C(C)(C)C)cc2NC(=O)Nc2ccc(OCCN3CCOCC3)c3ccccc23)cc1,inactive
19,Oc1ccc(C2CNCCc3c2cc(O)c(O)c3Cl)cc1 (centres undefined),inactive
